Experimental data as given in PubChem BioAssay (NCI).
Where “and” joins values, the source holds several entries; their conditions need not be identical. Equal entries are not always repeated. Compounds without any hit were thinned out: in the full panel of roughly 83,000, 20% have a hit.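 Each cell line was grown in a 96-well plate and treated with one concentration of compound for 48 hours. Values below 10 were considered active.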 Calls of active or inactive are those of the source.

Tests used:
Assay in all cases: NCI-60 one-dose screen, 48 h (100 = growth as untreated, 0 = no growth, -100 = all killed)
Conditions in all cases: 10 µM unless noted
HCT-15 colon = test system: HCT-15 colon
HT29 colon = test system: HT29 colon
SNB-75 CNS = test system: SNB-75 CNS
SNB-19 CNS = test system: SNB-19 CNS
U251 CNS = test system: U251 CNS
PC-3 prostate = test system: PC-3 prostate
SK-MEL-5 melanoma = test system: SK-MEL-5 melanoma
UACC-62 melanoma = test system: UACC-62 melanoma
LOX IMVI melanoma = test system: LOX IMVI melanoma
SK-MEL-28 melanoma = test system: SK-MEL-28 melanoma
SK-MEL-2 melanoma = test system: SK-MEL-2 melanoma
EKVX NSCLC = test system: EKVX NSCLC
SN12C renal = test system: SN12C renal
UO-31 renal = test system: UO-31 renal
TK-10 renal = test system: TK-10 renal
ACHN renal = test system: ACHN renal
CAKI-1 renal = test system: CAKI-1 renal
A498 renal = test system: A498 renal
CCRF-CEM leukemia = test system: CCRF-CEM leukemia
MOLT-4 leukemia = test system: MOLT-4 leukemia

Measured: growth

CC(=O)C(/C=N/C(N)=O)=C(/C)O
inactive: HCT-15 colon 104% | HT29 colon 101% | SNB-75 CNS 93.8% | SNB-19 CNS 103% | U251 CNS 99.6% | PC-3 prostate 100% | SK-MEL-5 melanoma 110% | UACC-62 melanoma 110% | LOX IMVI melanoma 92.9% | SK-MEL-28 melanoma 115% | SK-MEL-2 melanoma 119% | EKVX NSCLC 108% | SN12C renal 105% | UO-31 renal 91.1% | TK-10 renal 105% | ACHN renal 99.8% | CAKI-1 renal 97.9% | A498 renal 92.7% | CCRF-CEM leukemia 97.4%

COc1ccc2c(=O)cc(-c3ccccc3)[nH]c2c1
31.4% (inactive) and -8.1% (active): SK-MEL-2 melanoma
active: HT29 colon -3.3% and 5.55%
inactive: HCT-15 colon 22.6% and 19.2% | SNB-19 CNS 29.6% and 27% | U251 CNS 12.2% and 15.6% | PC-3 prostate 18.5% and 19.4% | SK-MEL-5 melanoma 21.5% and 12.7% | UACC-62 melanoma 38.4% and 20% | LOX IMVI melanoma 48.3% and 49% | SK-MEL-28 melanoma 39.3% and 70.8% | EKVX NSCLC 48.9% and 18.9% | SN12C renal 45.7% and 42.7% | TK-10 renal 48.4% and 63.7% | ACHN renal 54.4% and 51.9% | CAKI-1 renal 24.6% | A498 renal 50.7% | CCRF-CEM leukemia 14% and 12.2%
13.8% (inactive) and 9.61% (active): SNB-75 CNS
41.7% (inactive) and 8.7% (active): UO-31 renal

Cc1ccc2nc3c(nc2c1)-c1cccc2cccc-3c12
inactive: HCT-15 colon 75.1% | HT29 colon 80.3% | SNB-75 CNS 94.9% | SNB-19 CNS 100% | U251 CNS 78.8% | PC-3 prostate 87.4% | SK-MEL-5 melanoma 62.7% | UACC-62 melanoma 79.6% | LOX IMVI melanoma 82.6% | SK-MEL-28 melanoma 102% | SK-MEL-2 melanoma 107% | EKVX NSCLC 71.4% | SN12C renal 81.2% | UO-31 renal 63.1% | TK-10 renal 83.5% | ACHN renal 68.6% | CAKI-1 renal 79.1% | A498 renal 83.1% | CCRF-CEM leukemia 85.7% | MOLT-4 leukemia 80.1%

COc1ccc(/C(C#N)=C/c2ccccn2)cc1
inactive: HCT-15 colon 96.2% and 109% | HT29 colon 106% and 103% | SNB-75 CNS 99.2% and 105% | SNB-19 CNS 97.9% and 106% | U251 CNS 97.9% and 101% | PC-3 prostate 104% and 101% | SK-MEL-5 melanoma 94.9% and 99.9% | UACC-62 melanoma 93.8% and 114% | LOX IMVI melanoma 99.7% and 115% | SK-MEL-28 melanoma 107% and 139% | SK-MEL-2 melanoma 103% and 117% | EKVX NSCLC 90.1% and 99.5% | SN12C renal 101% and 115% | UO-31 renal 95.5% and 98.9% | TK-10 renal 104% and 117% | ACHN renal 108% and 109% | CAKI-1 renal 101% and 126% | A498 renal 93.2% and 122% | CCRF-CEM leukemia 93% and 102%

CCOC(=O)Nc1nc2ccccc2[nH]1
inactive: HCT-15 colon 102% and 17.9% | HT29 colon 104% and 20.8% | SNB-75 CNS 102% and 23.3% | SNB-19 CNS 99.9% and 31.5% | U251 CNS 96.1% and 26.2% | PC-3 prostate 98.7% and 48% | SK-MEL-5 melanoma 113% and 19.3% | UACC-62 melanoma 102% and 30.8% | LOX IMVI melanoma 99.8% and 43.8% | SK-MEL-28 melanoma 109% and 32.6% | SK-MEL-2 melanoma 110% and 51% | EKVX NSCLC 95.6% and 68.4% | SN12C renal 95.1% and 34.9% | UO-31 renal 94.5% and 51.5% | TK-10 renal 111% and 64.6% | ACHN renal 103% and 52.6% | CAKI-1 renal 93.6% and 40.7% | A498 renal 117% and 42.3% | CCRF-CEM leukemia 98.9% and 27.8% | MOLT-4 leukemia 120% and 16.7%
